Data published in PubChem BioAssay (NCI).
About 79,000 compounds went through this panel and 15% of them were active in at least one assay; those are over-represented in the sample as a whole. A number with no mark means an inactive call. Activity calls are given as the source filed them. Rule as the data show it: active = growth inhibition above about 70%; inactive = the rest.

What was measured:
[1] = NCI Yeast Anticancer Drug Screen. Data for the rad50 strain (AID 155);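 also: 0% = growth of vehicle-only cultures of the same strain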; details: S. cerevisiae rad50 strain growth inhibition, active compounds read high
Procedure, shortened: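 Growth of the mutant yeast was measured after compound exposure and referenced to vehicle-treated cultures.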

[2] = NCI Yeast Anticancer Drug Screen. Data for the mec2-1 strain (AID 157); details: S. cerevisiae mec2-1 strain, active compounds read high
Procedure, shortened: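 Growth inhibition is read against vehicle-treated controls after compound exposure of the mec2-1 yeast strain, which is defective in DNA damage repair or cell cycle control.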

[3] = NCI Yeast Anticancer Drug Screen. Data for the sgs1 mgt1 strain (AID 161);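 also: 0% = growth of cultures given vehicle only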; details: S. cerevisiae sgs1 mgt1 strain, active compounds read high
Procedure, shortened: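 Compounds are added to genetically altered yeast, and growth is compared with cultures given vehicle alone to give percent inhibition.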

[4] = NCI Yeast Anticancer Drug Screen. Data for the cln2 rad14 strain (AID 165);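 also: 0% = growth equal to vehicle treated cultures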; details: S. cerevisiae cln2 rad14 strain, active compounds read high
Procedure, shortened: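 Growth inhibition, relative to vehicle-treated controls, is the read-out. The test organism is a yeast strain with defined genetic alterations, cln2 rad14.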

[5] = NCI Yeast Anticancer Drug Screen. Data for the bub3 strain (AID 167); details: S. cerevisiae bub3 mutant strain, active compounds read high
Procedure, shortened: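 Whole-cell yeast assay. The mutant strain was incubated with compounds, and growth inhibition was determined by comparison with vehicle-treated cells.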

[6] = NCI Yeast Anticancer Drug Screen. Data for the mlh1 rad18 strain (AID 175); details: S. cerevisiae mlh1 rad18 strain growth inhibition, active compounds read high
Procedure, shortened: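 Cells of a genetically altered yeast strain, deficient in DNA damage repair, were treated with compound. Their growth was then compared with that of vehicle-treated cultures to give inhibition.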

[7] = at 5.0 µM (retest, dose inferred, filed as 0.5)
[8] = at 50.0 µM (retest, dose inferred, filed as 5.0)

| Compound | growth inhibition [1, 7] | growth inhibition [1, 8] | growth inhibition ([1]; at 50.0 µM) | growth inhibition [2, 7] | growth inhibition [2, 8] | growth inhibition ([2]; at 50.0 µM) | growth inhibition [3, 7] | growth inhibition [3, 8] | growth inhibition ([3]; at 50.0 µM) | growth inhibition [4, 7] | growth inhibition [4, 8] | growth inhibition ([4]; at 50.0 µM) | growth inhibition [5, 7] | growth inhibition [5, 8] | growth inhibition ([5]; at 50.0 µM) | growth inhibition [6, 7] | growth inhibition [6, 8] | growth inhibition ([6]; at 50.0 µM) |
| --- | --- | --- | --- | --- | --- | --- | --- | --- | --- | --- | --- | --- | --- | --- | --- | --- | --- | --- |
| ClC1c2ccccc2Cc2cccnc21 (configuration not stated) | 21% | 85% (active) | 75.3% (active) | 11% | 24% | 11.8% | 10% | 59% | 12.2% | 4% | 22% | -5.1% | 7% | 48% | -6.6% | 8% | 76% (active) | 23.5% |
| C/C(=C/CC1CCC2C3=CCC4CC(O)CCC4(C)C3CCC12C)C(C)C(C)C (configuration not stated) | 17% | 97% (active) | 98% (active) | -4% | 86% (active) | 74.3% (active) | 2% | 66% | 59.1% | 0% | 69% | 81.5% (active) | -2% | 97% (active) | 64.8% | 13% | 89% (active) | 97.3% (active) |
| CN(C)CCC(=O)c1ccco1 | 6% | 85% (active) | 86.1% (active) | 13% | 93% (active) | 94% (active) | 25% | 87% (active) | 93.3% (active) | 10% | 89% (active) | 93.5% (active) | -3% | 39% | 70.2% (active) | 13% | 92% (active) | 95.3% (active) |
| Cc1ccc2c(c1)C(O)(c1ccccc1)C(c1ccccc1)C(c1ccccc1)O2 (configuration not stated) | 78% (active) | 83% (active) | 93.9% (active) | 56% | 92% (active) | 94.3% (active) | 69% | 87% (active) | 93.7% (active) | 59% | 62% | 90.4% (active) | 87% (active) | 91% (active) | 89.5% (active) | 66% | 88% (active) | 93.6% (active) |
| CCCCCCCCCCCCCCCCNC(=O)/C(=C\c1ccccc1O)NC(=O)c1ccccc1 | 0% | 6% | 66.2% | -8% | -2% | 35.1% | 0% | 14% | 71.7% (active) | 33% | -20% | 27.3% | 2% | 8% | 73.7% (active) | 18% | -6% | 67.6% |
| Clc1ccnc2c1ccc1c(Cl)ccnc12 | 8% | 53% | 43.6% | -17% | 2% | 26.4% | 1% | 12% | 20.7% | 5% | -10% | 13.9% | -74% | 10% | 40.6% | 3% | 15% | 45.9% |
| O=C1OC(c2ccc3c(c2)OCO3)Sc2ccccc21 (configuration not stated) | 11% | 24% | 30.1% | -4% | -9% | 9.85% | 1% | 10% | 23.4% | -2% | 4% | -2.5% | 9% | 52% | 68.3% | -6% | 27% | 25.8% |
| Cc1ccc(N=Nc2c(-c3ccccc3)nn(C(=S)S)c2-c2ccccc2)cc1 | 8% | 48% | 49.7% | 9% | 37% | 38.5% | 12% | 72% (active) | 55.8% | 5% | 39% | 16.2% | 36% | 84% (active) | 85.2% (active) | 7% | 34% | 61.8% |
| CCOC(=O)C(NS(=O)(=O)c1ccccc1)(C(F)(F)F)P(=O)(OCC(C)C)OCC(C)C (configuration not stated) | 4% | -2% | 98.5% (active) | 8% | -2% | 96.1% (active) | -7% | -3% | 96.2% (active) | 2% | 13% | 97.3% (active) | 4% | 0% | 96.2% (active) | 0% | 17% | 98% (active) |
